Among the data in PubChem BioAssay (NCATS) are Potency and outcome values, retold here.

Experiment [1] can be described thus: qHTS to identify inhibitors of the type 1 interferon - major histocompatibility complex class I in skeletal muscle: primary screen against the NCATS Pharmaceutical Collection (AID 1347407; active = well fitted curve in the direction sought with a large enough effect; an effect the other way counts as inactive or inconclusive;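 note: luminescence of HiBiT knocked into endogenous HLA-B as interferon-induced MHC class I level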; note: potency is the fitted concentration of half-maximal effect). Put shortly:
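Immortalized human myoblasts (C25cl48) with HiBiT knocked into endogenous HLA-B*08:01 were stimulated with 4.0 ng/ml IFN-beta and treated with compounds ([…] top 46 uM) for 24 hrs at 37 C. HiBiT lytic luminescence read.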
(In general: In qHTS, concentration-response curves come from the screen itself.)

The target of experiment [2] is Protein phosphatase 1D (Homo sapiens) (UniProt O15297). Briefly: RapidFire Mass Spectrometry qHTS Assay for Modulators of WT P53-Induced Phosphatase 1 (WIP1) (AID 1347424; active = well fitted curve in the direction sought with a large enough effect; an effect the other way counts as inactive or inconclusive;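 note: amount of dephosphorylated VEPPL-S-QETFS peptide product formed by WIP1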; note: potency is the fitted concentration of half-maximal effect). Put shortly:
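WIP1 (10 nM final) was preincubated 1 h at room temperature with compounds in Tris-HCl pH 7.5, 30 mM MgCl2, TCEP, EGTA, BSA; 2 uM VEPPL-pS-QETFS phosphopeptide was added for 5 min, quenched with formic acid, and dephosphorylated product quantified by RapidFire MS.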

The target is the same in experiment [3]. The experiment can be described thus: Rhodamine-PBP qHTS Assay for Modulators of WT P53-Induced Phosphatase 1 (WIP1) (AID 1347425; active = well fitted curve in the direction sought with a large enough effect; an effect the other way counts as inactive or inconclusive). Put shortly:
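The read-out is the change in Rhodamine-PBP fluorescence (f1 - f0, ex 525/em 598 nm) as Pi is released, read each minute for 11 min. Final reaction: 5 nM WIP1, 10 uM phosphopeptide VEPPL-pS-QETFS, 10 uM Rh-PBP, 50 mM Tris-HCl pH 7.5, 30 mM MgCl2. Compound was preincubated with enzyme for 1 hour at room temperature.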

Experiment [4] in a line: Primary qHTS for Huh7 cytotoxicity: counterscreen for inhibitors of MERS-S pseudotyped particle cell entry (AID 1479147).
Experiment [5] is described as follows: Primary qHTS for inhibitors of MERS-S pseudo-typed particle cell entry (AID 1479149). Note: nearly all actives have a fitted effect of over 60% in size.
A short description of experiment [6]: Primary qHTS for Vero E6 cytotoxicity: counterscreen for inhibitors of SARS-S pseudo-typed particle cell entry (AID 1479150).
The nature of experiment [7]: Primary qHTS for inhibitors of SARS-S pseudo-typed particle cell entry (AID 1479145). Note: nearly all actives have a fitted effect of over 45% in size.

Records with an inconclusive call do not appear. Calls of active or inactive are those of the source. Unless noted, calls come from the whole dose curve.

Protein phosphatase 1D (Homo sapiens), sequence (O15297 whole entry, looked up): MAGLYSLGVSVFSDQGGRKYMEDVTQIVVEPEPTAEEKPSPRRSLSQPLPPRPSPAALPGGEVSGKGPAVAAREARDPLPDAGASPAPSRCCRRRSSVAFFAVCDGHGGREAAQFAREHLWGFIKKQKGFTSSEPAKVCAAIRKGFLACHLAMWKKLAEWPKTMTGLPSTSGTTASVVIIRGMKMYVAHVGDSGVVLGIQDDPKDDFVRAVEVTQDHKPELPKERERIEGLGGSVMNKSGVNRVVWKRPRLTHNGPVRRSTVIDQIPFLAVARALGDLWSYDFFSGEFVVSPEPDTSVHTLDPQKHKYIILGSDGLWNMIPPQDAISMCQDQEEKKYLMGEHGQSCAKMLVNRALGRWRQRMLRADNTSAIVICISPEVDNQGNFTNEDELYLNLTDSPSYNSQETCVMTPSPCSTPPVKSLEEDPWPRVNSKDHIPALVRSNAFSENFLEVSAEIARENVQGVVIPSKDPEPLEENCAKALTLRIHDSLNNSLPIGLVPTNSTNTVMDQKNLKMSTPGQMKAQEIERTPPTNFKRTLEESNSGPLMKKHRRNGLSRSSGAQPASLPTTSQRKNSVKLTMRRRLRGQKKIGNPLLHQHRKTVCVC

With `c1ccc2c(c1)sc1ccccc12`, the Potency entry in experiment [1], in experiment [2], in experiment [4], in experiment [5] and in experiment [6] was “inactive” each time. The call in experiment [3] was inactive.

In the case of `C[C@]12CCC(=O)C=C1CC[C@@H]1[C@@H]2CC[C@]2(C)C(=O)CC[C@@H]12`, the Potency result in experiment [1], in experiment [2], in experiment [7], in experiment [4], in experiment [5] and in experiment [6] was “inactive” each time. Besides, the compound was called inactive in experiment [3].

Consider `CC(=O)NC1CCSC1=O` (stereo not drawn), for which the Potency result in experiment [1] and in experiment [2] was “inactive” in each case. The call in experiment [3] was inactive.

As to `C[C@]12CC[C@H]3[C@@H](CC[C@@]45O[C@H]4C(O)=C(C#N)C[C@]35C)[C@H]1CC[C@H]2O`, the Potency in experiment [1] is 11.8 µM (active). Moreover, the Potency entry in experiment [2], in experiment [4] and in experiment [6] was “inactive” each time. Besides, the compound was classed as inactive in experiment [3].

Take `C[N+]1(CCF)[C@@H]2CC[C@H]1CC(OC(=O)C(O)(c1ccccc1)c1ccccc1)C2` (stereo partly drawn): the Potency result in experiment [1], in experiment [2], in experiment [4], in experiment [5] and in experiment [6] was “inactive” each time. Besides, in experiment [3], the compound was called inactive.

For `O=C1OC(c2ccc(O)c(S(=O)(=O)O)c2)(c2ccc(O)c(S(=O)(=O)O)c2)c2c(Br)c(Br)c(Br)c(Br)c21`, the Potency entry in experiment [1], in experiment [7], in experiment [4], in experiment [5] and in experiment [6] was “inactive” throughout. In addition, the Potency in experiment [2] is 10 µM (active).

`C[C@]12CC[C@H]3[C@@H](CCC4=CC(=O)CC[C@@H]43)[C@@H]1CC[C@@H]2OC(=O)CCC1CCCCC1`: the Potency result in experiment [1], in experiment [2], in experiment [7], in experiment [4], in experiment [5] and in experiment [6] was “inactive” each time. For the same compound, in experiment [3], the compound was classed as inactive.

For the compound `NS(=O)(=O)c1cc2c(cc1Cl)NC(C(Cl)Cl)NS2(=O)=O` (stereo not drawn), the Potency result in experiment [7], in experiment [4], in experiment [5] and in experiment [6] was “inactive” in each case.

Take `CCOC(=O)CC(SP(=S)(OC)OC)C(=O)OCC` (stereo not drawn): the Potency entry in experiment [1], in experiment [2], in experiment [4], in experiment [5] and in experiment [6] was “inactive” each time.

On to `CC(C)=CCC/C(C)=C/CC/C(C)=C/CCC(=O)OC/C=C(\C)CCC=C(C)C`, for which the Potency result in experiment [7], in experiment [4] and in experiment [5] was “inactive” throughout.

In the case of `Cn1c(=O)c2[nH]cnc2n(C)c1=O`, the Potency result in experiment [7], in experiment [4], in experiment [5] and in experiment [6] was “inactive” in each case.

Take `O=c1[nH]c(=O)n([C@H]2C[C@H](O)[C@@H](CO)O2)cc1I`: the Potency result in experiment [7], in experiment [4], in experiment [5] and in experiment [6] was “inactive” in each case.

`CC(C)(C)NC[C@H](O)COc1nsnc1N1CCOCC1`: the Potency entry in experiment [7], in experiment [4], in experiment [5] and in experiment [6] was “inactive” in each case.

`CC(=O)OCC[N+](C)(C)C`: the Potency result in experiment [7], in experiment [4], in experiment [5] and in experiment [6] was “inactive” each time.
